Reference: PubChem BioAssay
Active and inactive are the calls of the source. Unless noted, the rule behind the calls is not given here.

Assays:
[1] = anti-His antibody binders, primary screen, artefact control for SMM control protein annotation, biochemical, small-molecule microarray, 635 nm fluorescence (AID 1128); conditions: anti-His Alexa647 antibody binding, higher = more signal;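 note: score merges feature fluorescence with signal-to-noise for each printed compound spot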
[2] = test system: Human papillomavirus type 1a E7 protein (residues 1-88); test: HPV1a E7 small-molecule binders, primary screen, biochemical, small-molecule microarray, residues 1-88, 635 nm (AID 1129); conditions: small-molecule microarray binding, fluorescence 635 nm; higher = more signal
[3] = molecular target: Focal adhesion kinase 1 (Homo sapiens) (UniProt Q05397); test: small-molecule microarray binders of FAK, primary screen, biochemical, 635/667 nm fluorescence, BSA, DTT (AID 1130); conditions: PTK2 binding, 635 nm fluorescence, higher = more signal;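 note: composite of spot emission at 667 nm and signal to noise over triplicate slides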
[4] = test system: Fibrinogen (Alexa647-labelled); test: fibrinogen binders on compound microarrays, profiling panel, artefact control for SMM control-protein annotation, biochemical, small-molecule microarray, 635/667 nm fluorescence (AID 1131); conditions: fibrinogen-A647 binding fluorescence, higher = more signal;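 note: z-score merges 667 nm fluorescence with per-spot signal-to-noise over triplicate slides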
[5] = molecular target: Follistatin (Homo sapiens) (UniProt P19883); test: follistatin binders on small-molecule microarrays, primary screen, biochemical, small-molecule microarray, 635/667 nm fluorescence (AID 1132); conditions: FST binding, 635 nm fluorescence, higher = more signal
[6] = molecular target: Fibroblast growth factor 2 (Homo sapiens) (UniProt P09038); test: FGF2 binders on small-molecule microarrays, primary screen, biochemical, small-molecule microarray, 635/667 nm fluorescence (AID 1133); conditions: small-molecule microarray binding, FGF2, fluorescence 635/667; higher = more signal
[7] = mitochondrial membrane potential change in A549 cells, profiling panel, cell-based, JC-1 fluorescence, basal, 24 h, 100 nL (AID 1138); conditions: higher = more signal;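 note: A549 lung adenocarcinoma cells under basal conditions with no added stimulus; test concentration not given here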
Lefty1 = Lefty1 binders on small-molecule microarrays, primary screen, biochemical, small-molecule microarray, 635/667 nm fluorescence (AID 1139); conditions: small-molecule microarray binding, fluorescence 635/667; higher = more signal
[8] = test system: wheat germ agglutinin (Triticum aestivum), Alexa647-labelled; test: wheat germ agglutinin binders on compound microarrays, profiling panel, artefact control for SMM control-protein annotation, biochemical, small-molecule microarray, 635/667 nm fluorescence (AID 1140); conditions: WGA-A647 binding, 635 nm fluorescence, higher = more signal;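 note: score merges 667 nm feature emission with signal to noise over triplicate slides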
[9] = molecular target: Luciferin 4-monooxygenase (Photinus pyralis) (UniProt P08659); test: firefly luciferase enzyme inhibitors, primary screen, biochemical, luminescence, purified enzyme, 2006 set (AID 1141); conditions: SteadyGlo luminescence, 30 min, higher = more signal, called active from +8 up or from −8 down;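 note: cell-free assay with purified firefly luciferase at 100 ng per well in PBS; test concentration not given here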
[10] = test system: Wnt5a (protein binding on small-molecule microarray); test: Wnt5a binders on small-molecule microarray, primary screen, biophysical, 635/667 nm fluorescence (AID 1142); conditions: 635 nm fluorescence, higher = more signal;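 note: fluorescence read at 667 nm with signal to noise per printed feature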
[11] = cell viability in Huh7 cells, primary screen, cytotoxicity control for HCV replication inhibitor project, CellTiter-Glo luminescence, basal, 48 h (AID 1143); conditions: Huh7 HCV replicon, higher = more signal, called active from +8 up or from −8 down;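 note: Huh7 hepatoma cells carrying a hepatitis C replication reporter with no stimulus; test concentration not given here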
[12] = P. aeruginosa biofilm formation inhibitors, primary screen, PAO1 strain, BacTiter-Glo luminescence, LB-PBS (AID 1144); conditions: 12 h, higher = more signal
[13] = CREB reporter modulators without forskolin, primary screen, cell-based, PC12, CRE-LacZ reporter, unstimulated (AID 1145); conditions: no forskolin, luminescence, 4.5 h, higher = more signal, called active from +8 up or from −8 down
[14] = CREB reporter modulators under forskolin, primary screen, cell-based, PC12, CRE-LacZ reporter, forskolin-stimulated (AID 1146); conditions: luminescence, 4.5 h, higher = more signal, called active from +8 up or from −8 down;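 note: PC12 cells with 6xCRE LacZ reporter stimulated by forskolin 10 µM; beta-galactosidase reporter signal reflecting CREB driven transcription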
[15] = molecular target: Streptavidin (Streptomyces avidinii) (UniProt P22629); test: streptavidin binders on small-molecule microarray, primary screen, artefact control for SMM compound annotation, biophysical, 635/667 nm fluorescence (AID 1147); conditions: streptavidin binding, higher = more signal;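 note: signal reflects streptavidin binding to arrayed compounds as a control protein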
[16] = small-molecule binders of probe aInhba, primary screen, biochemical, small-molecule microarray, 635/667 nm fluorescence (AID 1148); conditions: higher = more signal;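 note: score merges 667nm spot fluorescence with signal-to-noise for antibody binding to printed compounds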
Torsin-1A (Homo sapiens) [17] = molecular target: Torsin-1A (Homo sapiens) (UniProt O14656); test: torsin A binders from cell lysate, primary screen, small-molecule microarray, wild-type, 635/667 nm (AID 1149); conditions: COS7 hTOR1A-WT lysate, 635 nm fluorescence, higher = more signal
Torsin-1A (Homo sapiens) [18] = molecular target: Torsin-1A (Homo sapiens) (UniProt O14656); test: small-molecule binders of mutant TOR1A in lysate, primary screen, cell lysate, small-molecule microarray, COS7 lysate, 635/667 nm fluorescence (AID 1150); conditions: COS7 hTOR1A mutant lysate, 635 nm fluorescence, higher = more signal;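 note: score pools 667 nm emission and signal to noise measuring lysate protein binding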
[19] = test system: Sonic hedgehog protein (Shh); test: small-molecule binders of Shh protein, primary screen, biochemical, small-molecule microarray, 635/667 nm fluorescence (AID 1151); conditions: small-molecule microarray binding, 635 nm fluorescence; higher = more signal;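 note: Shh protein binding to compounds spotted on small-molecule microarray slides; score combines spot fluorescence intensity with signal-to-noise across triplicate slides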

Sequence of Streptavidin (Streptomyces avidinii) (P22629 whole entry, looked up): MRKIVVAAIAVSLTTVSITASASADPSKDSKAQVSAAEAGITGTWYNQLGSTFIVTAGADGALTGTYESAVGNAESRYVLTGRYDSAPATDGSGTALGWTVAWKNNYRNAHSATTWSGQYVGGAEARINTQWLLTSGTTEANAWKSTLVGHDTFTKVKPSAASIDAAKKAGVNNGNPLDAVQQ
Sequence of Torsin-1A (Homo sapiens) (O14656 whole entry, looked up): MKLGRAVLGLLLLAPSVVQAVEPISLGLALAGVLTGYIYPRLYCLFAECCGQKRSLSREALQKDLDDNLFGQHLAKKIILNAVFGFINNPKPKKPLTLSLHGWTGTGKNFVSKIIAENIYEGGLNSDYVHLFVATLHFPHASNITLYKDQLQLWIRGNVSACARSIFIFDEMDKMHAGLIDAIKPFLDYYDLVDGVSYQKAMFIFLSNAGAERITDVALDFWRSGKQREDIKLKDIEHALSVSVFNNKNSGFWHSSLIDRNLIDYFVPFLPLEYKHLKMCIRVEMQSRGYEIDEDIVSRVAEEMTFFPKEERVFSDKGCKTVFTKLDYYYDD
Sequence of Focal adhesion kinase 1 (Homo sapiens) (Q05397 whole entry, looked up): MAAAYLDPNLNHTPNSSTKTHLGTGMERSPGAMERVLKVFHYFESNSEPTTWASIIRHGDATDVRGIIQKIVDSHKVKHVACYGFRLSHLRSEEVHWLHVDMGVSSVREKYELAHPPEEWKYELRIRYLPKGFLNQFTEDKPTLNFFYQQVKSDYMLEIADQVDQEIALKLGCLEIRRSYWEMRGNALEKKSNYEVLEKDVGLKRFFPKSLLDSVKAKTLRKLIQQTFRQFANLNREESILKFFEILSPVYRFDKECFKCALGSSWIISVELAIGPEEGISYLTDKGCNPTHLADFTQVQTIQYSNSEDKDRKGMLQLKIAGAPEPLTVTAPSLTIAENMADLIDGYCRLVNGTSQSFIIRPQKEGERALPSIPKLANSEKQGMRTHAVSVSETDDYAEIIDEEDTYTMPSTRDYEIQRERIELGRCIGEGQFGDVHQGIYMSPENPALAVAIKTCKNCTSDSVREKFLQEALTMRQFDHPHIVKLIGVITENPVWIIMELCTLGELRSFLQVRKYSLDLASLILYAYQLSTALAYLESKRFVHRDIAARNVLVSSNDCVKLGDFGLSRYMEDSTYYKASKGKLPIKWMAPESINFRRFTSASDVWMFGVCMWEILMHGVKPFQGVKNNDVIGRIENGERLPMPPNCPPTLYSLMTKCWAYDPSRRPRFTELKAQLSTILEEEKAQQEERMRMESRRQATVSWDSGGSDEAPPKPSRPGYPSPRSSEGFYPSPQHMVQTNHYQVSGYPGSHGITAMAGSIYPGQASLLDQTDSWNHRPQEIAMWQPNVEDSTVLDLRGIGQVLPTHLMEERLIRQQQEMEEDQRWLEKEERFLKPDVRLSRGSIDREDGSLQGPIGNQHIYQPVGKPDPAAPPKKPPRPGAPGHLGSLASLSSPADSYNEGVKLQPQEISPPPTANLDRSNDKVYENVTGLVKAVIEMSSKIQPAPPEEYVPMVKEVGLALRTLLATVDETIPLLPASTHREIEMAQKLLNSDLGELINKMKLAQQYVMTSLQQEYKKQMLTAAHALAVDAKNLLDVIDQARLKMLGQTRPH
Sequence of Luciferin 4-monooxygenase (Photinus pyralis) (P08659 whole entry, looked up): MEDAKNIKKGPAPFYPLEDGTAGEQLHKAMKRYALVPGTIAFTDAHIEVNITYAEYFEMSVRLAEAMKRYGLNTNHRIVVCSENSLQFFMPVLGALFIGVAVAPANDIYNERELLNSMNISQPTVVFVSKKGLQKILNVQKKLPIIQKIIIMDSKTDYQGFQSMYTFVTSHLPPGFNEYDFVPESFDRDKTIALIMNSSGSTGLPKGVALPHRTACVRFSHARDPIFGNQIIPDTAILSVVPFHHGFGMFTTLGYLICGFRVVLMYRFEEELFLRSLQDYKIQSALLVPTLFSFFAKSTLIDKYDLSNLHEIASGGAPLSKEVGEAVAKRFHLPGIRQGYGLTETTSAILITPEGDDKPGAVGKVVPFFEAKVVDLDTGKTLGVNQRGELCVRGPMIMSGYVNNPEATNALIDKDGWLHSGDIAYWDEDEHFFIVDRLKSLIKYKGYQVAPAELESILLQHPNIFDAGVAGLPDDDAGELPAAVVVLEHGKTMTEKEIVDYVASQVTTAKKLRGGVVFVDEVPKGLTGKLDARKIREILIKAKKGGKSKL
Sequence of Follistatin (Homo sapiens) (P19883 whole entry, looked up): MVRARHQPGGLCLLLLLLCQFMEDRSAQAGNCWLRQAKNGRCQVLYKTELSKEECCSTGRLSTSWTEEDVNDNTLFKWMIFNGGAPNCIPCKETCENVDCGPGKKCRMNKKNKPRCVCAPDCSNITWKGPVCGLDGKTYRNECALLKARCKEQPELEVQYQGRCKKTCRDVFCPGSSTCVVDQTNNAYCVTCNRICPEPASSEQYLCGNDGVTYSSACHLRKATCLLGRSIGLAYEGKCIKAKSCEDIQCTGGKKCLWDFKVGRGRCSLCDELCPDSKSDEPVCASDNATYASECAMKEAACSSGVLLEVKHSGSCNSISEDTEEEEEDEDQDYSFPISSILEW
Sequence of Fibroblast growth factor 2 (Homo sapiens) (P09038 whole entry, looked up): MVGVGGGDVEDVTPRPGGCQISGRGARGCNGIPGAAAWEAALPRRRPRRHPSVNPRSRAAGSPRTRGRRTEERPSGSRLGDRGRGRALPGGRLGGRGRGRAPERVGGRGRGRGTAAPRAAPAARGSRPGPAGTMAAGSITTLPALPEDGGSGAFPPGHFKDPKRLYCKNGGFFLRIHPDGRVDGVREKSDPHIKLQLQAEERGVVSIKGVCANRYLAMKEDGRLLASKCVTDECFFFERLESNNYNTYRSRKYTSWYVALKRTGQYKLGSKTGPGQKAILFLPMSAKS

| SMILES | composite z-score [1] | composite z-score [2] | composite z-score [3] | composite z-score [4] | composite z-score [5] | composite z-score [6] | z-score [7] | composite z-score (Lefty1) | composite z-score [8] | z-score [9] | composite z-score [10] | z-score [11] | z-score [12] | z-score [13] | z-score [14] | composite z-score [15] | composite z-score [16] | composite z-score (Torsin-1A (Homo sapiens) [17]) | composite z-score (Torsin-1A (Homo sapiens) [18]) | composite z-score [19] |
| --- | --- | --- | --- | --- | --- | --- | --- | --- | --- | --- | --- | --- | --- | --- | --- | --- | --- | --- | --- | --- |
| C=CCN1C(=O)[C@@]2(O[C@@H](CCn3cc([C@H](O)c4ccccc4)nn3)[C@H]([Si](C)(C)c3ccc(OC)cc3)[C@H]2C)c2cc(N3CCC3=O)ccc21 | 1.65 | 1.09 | -0.082 | -0.117 | 0.345 | 0.0863 | 2.25 | -0.127 | 0.552 | -1.21 (inactive) | -0.162 | -1.83 (inactive) | -1.01 (inactive) | 17 (active) | -1.02 (inactive) | -0.101 | -0.154 | 0.195 | 0.183 | -0.0053 |
| C=C[C@@H](OC)[C@H](OC(=O)Nc1ccc(SC)cc1)c1ccc(O)c(F)c1 | 3.07 | 1.23 | 0.566 | 0.763 | 1.11 | 0.207 | -1.47 | 0.885 | 0.679 | -1.59 (inactive) | 0.183 | -1.57 (inactive) | -1.04 (inactive) | 0.847 (inactive) | 0.425 (inactive) | -0.376 | 0.0679 | 0.242 | 0.679 | 1.14 |
| [N-]=[N+]=NCc1ccccc1C[C@@]1(C(=O)NCc2ccccc2)N=C(c2ccc(OCCCO)cc2)O[C@@H]1c1ccccc1N=[N+]=[N-] | 1.64 | 1.18 | 0.0861 | 0.948 | 0.557 | -0.58 | 1.12 | -0.324 | 1.15 | -6.99 (inactive) | 0.122 | -3.96 (inactive) | 0.0507 (inactive) | 1.05 (inactive) | -0.639 (inactive) | 1.2 | -0.003 | 0.0959 | 0.461 | -1.08 |
| C=CC1c2cc(O)c(OC)cc2CCN1Cc1cc2c(cc1Br)OCO2 (stereo not given) | 0.976 | -1.38 | -0.0181 | -0.851 | 1.27 | -0.0941 | -1.54 | 0.504 | -0.623 | 0.0715 (inactive) | -0.158 | -5.24 (inactive) | 0.0937 (inactive) | 0.299 (inactive) | 0.962 (inactive) | -0.361 | -0.128 | 1.34 | 0.587 | 0.672 |
| C=C(C(=O)CC[C@@H](OC(C)=O)c1ccc(CO)o1)C(C)C | 0.922 | -0.218 | -0.26 | 0.454 | 1.33 | 1.49 | -0.246 | 1.59 | -0.0963 | -1.76 (inactive) | 0.911 | 1.18 (inactive) | -0.947 (inactive) | 0.275 (inactive) | 2.17 (inactive) | 0.0155 | -0.0427 | -0.427 | -0.0059 | 1.91 |
| COc1ccc([Si](C)(C)[C@@H]2[C@@H](CCn3cc([C@H](O)c4ccccc4)nn3)O[C@]3(C(=O)N(Cc4ccc(N5CCC5=O)cc4)c4ccccc43)[C@H]2C)cc1 | 0.174 | -0.304 | -0.0467 | -0.926 | 1.31 | 0.749 | 1.87 | 1.05 | 0.118 | -0.325 (inactive) | 0.512 | -2.65 (inactive) | -1.38 (inactive) | 1.03 (inactive) | 0.355 (inactive) | -0.105 | -0.184 | 2.13 | 0.269 | 2.02 |
| COc1ccc([Si](C)(C)[C@@H]2[C@@H](CCO)O[C@]3(C(=O)N(Cc4ccc(N5CCCCC5=O)cc4)c4ccccc43)[C@H]2C)cc1 | 2.21 | 1.14 | -0.0284 | 0.842 | 1.07 | 1.1 | 1.74 | 0.572 | 0.916 | -1.24 (inactive) | 0.123 | -7.34 (inactive) | -0.701 (inactive) | 8.03 (active) | -1.2 (inactive) | 0.269 | -0.0471 | 0.0458 | 0.342 | 1.72 |
| COc1ccc(-c2cc3c(c(CCc4ccccc4)n2)[Si](C(C)C)(C(C)C)OC3)cn1 | 0.0933 | -0.765 | -0.192 | -0.284 | 0.323 | -0.025 | -0.585 | 0.496 | -0.289 | 1.17 (inactive) | -0.131 | -0.817 (inactive) | -0.0937 (inactive) | -0.127 (inactive) | 0.307 (inactive) | 0.294 | -0.0986 | 0.188 | -0.168 | 0.434 |
| COC(=O)[C@@]1(Cc2ccccc2N=[N+]=[N-])N=C(c2ccc(OCCCO)cc2)O[C@H]1c1ccccc1N=[N+]=[N-] | 1.08 | 1.14 | 0.909 | 0.605 | 1.27 | 0.933 | 2.85 | 0.119 | 0.767 | -5.01 (inactive) | 0.323 | -5.44 (inactive) | -0.455 (inactive) | 1.53 (inactive) | 0.237 (inactive) | 0.169 | 0.221 | -0.266 | 0.0067 | 0.58 |
